Screen size: about 220,000 compounds; about 8,200 (3.7%) were called active.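 How the source made its calls: active means compounds that reduced the stress-induced luciferase reporter signal by more than about 70% of percent inhibition (limit read from the data); inactive means the rest.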 What follows is part of a selection rich in actives, with near analogues and random picks from the rest.

A short description of the test: inhibitors of CHOP promoter induction, primary screen, cell-based, unfolded protein response, luciferase reporter (AID 2732).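 Further: 0% = tunicamycin plus vehicle and 100% = wells without tunicamycin.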 As to conditions: CHO-K1 CHOP-promoter luciferase, tunicamycin-induced, 15-18 h; at 10 µM; stronger effect = higher value. In general terms: In a reporter assay the amount or activity of a reporter protein is the signal.
Regarding `CN(C)CCCN(Cc1cc2cc3c(cc2[nH]c1=O)OCCO3)C(=O)NC1CCCCC1`, the inhibition (as a rule, the relative decrease from the control value, in per cent) is 5.43% (inactive).
`CCc1ccc(S(=O)(=O)NCC(O)COc2ccc(OC)cc2)cc1` (configuration not stated): the inhibition is 16.3% (inactive).
On to `Clc1ccc(Cc2nnc(-c3cccs3)o2)cc1`, for which the inhibition is -8.41% (inactive).
For `Clc1ccc(Nc2nc(-c3cccs3)cs2)nc1` the value was 99.5% (active); for `N#CNC1=NCN(CCc2ccccc2)CN1`, -32.6% (inactive); for `Cc1onc(-c2ccc(Cl)cc2)c1-c1ccnn1S(=O)(=O)c1ccc(Cl)cc1`, 57.9% (inactive).
Next, `CCCC(=O)Nc1ccc(Cl)c(NC(=O)c2ccc(Br)o2)c1`: 40.2% (inactive); `COc1ccc(/C=N/NC(=O)c2ccccc2)cc1OS(=O)(=O)c1ccccc1`: 7.47% (inactive); `CCOC(=O)Nc1ccc(NC(=O)OCC)cc1`: 26.9% (inactive).
`CCCCN1Cc2c(nc3cc(-c4ccccc4)[nH]n3c2=O)C1=O`: the inhibition was -7.2% (inactive).
For the molecule `CCOC(=O)C(C)Sc1nc2ccccc2c(=O)n1CC1CCCCC1` (configuration not stated), the inhibition is 99.3% (active).
Next, `O=C(COC(=O)c1n[nH]c2ccccc12)NCc1ccccc1`: 38.6% (inactive); `Cc1ccc(CC(=O)Nc2ccc(OC(F)F)c(Cl)c2)cc1C`: 62% (inactive).
With `CCCCCCCC(=O)OC(CN1CCCCCC1)CN1CCCC1=O` (configuration not stated), the inhibition is 4.3% (inactive).
On to `Cc1cccc(OCCC(=O)Nc2cc(S(=O)(=O)N3CCCCC3)ccc2N2CCOCC2)c1`, for which the inhibition was 40.4% (inactive).
Regarding `Cc1ccc(OCc2nnc(NC(=O)OCC(C)C)s2)cc1`, the inhibition was 91% (active).
As for `C=CCC1(C#N)C(=S)NC(C)=C(C(=O)OCC)C1c1ccccc1` (configuration not stated), the inhibition is 8.99% (inactive).
As to `CC(=O)c1nnn(-c2ccc(Cl)cc2C#N)c1C`, the inhibition is 13.8% (inactive).
In the case of `Cc1nnc2n1N=C(c1ccc3c(c1)NC(=O)CO3)CS2`, the inhibition was 8.13% (inactive).
For the molecule `O=C(C1CC1)N1CCN=C1SCc1ccc(Cl)cc1`, the inhibition is 5.04% (inactive).
Regarding `COc1cccc(-c2nnc(NC(=O)c3ccc(S(=O)(=O)N(CC(C)C)CC(C)C)cc3)o2)c1`, the inhibition is 108% (active).
Consider `COc1ccc(CCn2c(NN=C3CCCC3)nc3c2c(=O)[nH]c(=O)n3C)cc1`, for which the inhibition was -6.27% (inactive).
With `CCOC(=O)C1CCN(c2ncnc3c2oc2ccc(Br)cc23)CC1`, the inhibition is 21.9% (inactive).
Consider `O=C(N/N=C/c1c(Cl)[nH]c2ccccc12)c1sc2ccccc2c1Cl`, for which the inhibition is 44.3% (inactive).
For the molecule `Cc1ccc(S(=O)(=O)N2CCN(C(=O)COC(=O)c3c(C)noc3C)CC2)c(C)c1`, the inhibition is 8.26% (inactive).
Next, `COc1ccc(CNC(=O)CCCn2nc(C)c([N+](=O)[O-])c2C)cc1`: 11.7% (inactive); `CCOC(=O)c1ccc(NC(=O)c2nc[nH]c2C(=O)N[C@@H](CCCCNC(=O)OC(C)(C)C)C(=O)OC(C)(C)C)cc1`: 44.5% (inactive); `O=[N+]([O-])c1ccc(N2CCSCC2)cc1O`: 13.8% (inactive).
For `O=C(Nc1ccc2c(c1)CCC2)c1cccc(S(=O)(=O)N2CCN(c3ccc(F)cc3)CC2)c1`, the inhibition is 78.2% (active).
With `FC(F)(F)c1nc2ccccc2nc1N/N=C/c1ccc(Cl)cc1`, the inhibition is 70.3% (active).
Consider `CCC/C(C)=N\Nc1nc2c(c(=O)n(C)c(=O)n2C)n1C`, for which the inhibition was 6.66% (inactive).
With `CCOC(=O)C1=C(C)NC(C)=C(C(=O)OCC)C1c1ccccn1`, the inhibition was -2.49% (inactive).
Take `CCOC(=O)Cn1c(=O)oc2cc(S(=O)(=O)NCC3CCCO3)ccc21` (configuration not stated): the inhibition was 22.5% (inactive).
For `Cc1ccc(-c2csc(-c3cc(C)on3)n2)cc1` the value was -14.2% (inactive).
On to `COC(=O)NC1(C(F)(F)F)NC(=O)N(C2CCCCC2)C1=O` (configuration not stated), for which the inhibition was 2.29% (inactive).
As to `S=C(NCc1cccnc1)Nc1ccc(Cl)cc1Cl`, the inhibition is 2.87% (inactive).
For `CCCCOc1ccc(CON(C(C)=O)C(C)=O)cc1Cl`, the inhibition was 10.1% (inactive).
For `Cc1cc(C)n(C(=O)c2ccc(S(=O)(=O)N3CCCC3)cc2)n1` the value was 13% (inactive).
Take `O=S(=O)(Nc1ccc(OC(F)(F)F)cc1)c1cccc2nonc12`: the inhibition is -2.82% (inactive).
As to `CCc1cccc(CC)c1NC(=S)Nc1ccc2cn[nH]c2c1`, the inhibition is 22.1% (inactive).
In the case of `O=C(OCC(=O)c1cccs1)C1=COCCO1`, the inhibition is 17.6% (inactive).
With `O=C(N/N=C/c1cccc2cccnc12)[C@H]1C[C@@H]1c1ccccc1`, the inhibition was 52.4% (inactive).
Regarding `COc1cccc(OC)c1CN(C)C(=O)c1cnccc1C(F)(F)F`, the inhibition was 16.4% (inactive).
As to `O=C1NC(=Nc2ccc(Cl)cc2)SC1Cc1cccc(Cl)c1Cl` (configuration not stated), the inhibition was 94.3% (active).
For the molecule `COc1cc([N+](=O)[O-])ccc1NC(=O)CN1CCCC1`, the inhibition is -4.65% (inactive).
Regarding `C=CCn1c(C)cc(C2=NNC(=NCC)SC2)c1C`, the inhibition was 105% (active).
As for `CCn1c(SCC(=O)Nc2cccc(F)c2)nnc1-c1cc2cc(Br)ccc2o1`, the inhibition is 72.8% (active).
Consider `CCCCCCC(=O)N(O)C1CC(=O)N(c2ccccc2)C1=O` (configuration not stated), for which the inhibition was 106% (active).
Turning to `CCOc1ccc(NC(=O)CN2CCN(CC(=O)Nc3ccc(OC)cc3)CC2)cc1`, the inhibition was 34.6% (inactive).
For the molecule `Cc1c([N+](=O)[O-])c(N)nn1C`, the inhibition is 4.08% (inactive).
Take `O=C(Nc1cccn(Cc2ccccc2Cl)c1=O)NC1CCCCC1`: the inhibition was 26.3% (inactive).
Regarding `CS/C(=C\C(=O)c1ccco1)Nc1ccccc1Cl`, the inhibition was 1.24% (inactive).
`CC(=O)C1=C(C)NC2=C(C(=O)CC(C)(C)C2)C1C` (configuration not stated): the inhibition is 23.4% (inactive).
As to `Cc1cc(C)cc(OCc2nnc(SCC(=O)OC3CCCCC3)o2)c1`, the inhibition is 25.7% (inactive).
Next, `C=C(C)Cn1c(C)cc(C)c(S(=O)(=O)c2ccccc2C)c1=O`: 72.7% (active).
Next, `O=C1/C(=C/c2coc3ccc(O)cc3c2=O)SC(=S)N1c1ccccc1`: -12.8% (inactive); `O=c1c2cc(-c3ccccc3)sc2nc2n1N=C(c1cccs1)CS2`: -4.25% (inactive); `Oc1c(CN2CCN(c3ccc(F)cc3)CC2)cc(Cl)c2cccnc12`: 92% (active).
Next, `CCn1c(CN2C(=O)CSc3ccccc32)n[nH]c1=S`: 11.5% (inactive); `Cc1ccc(-c2nn(-c3ccccc3)cc2/C=N/NC(=O)c2ccc3c(c2)OCO3)cc1`: 22.2% (inactive).
Consider `C/C(=N/NC(=O)CN1CCN(S(=O)(=O)c2ccc(Br)cc2)CC1)c1ccncc1`, for which the inhibition was 10.9% (inactive).
Consider `CCN(CC)C(=O)c1sc(NC(=O)c2ccco2)c(C#N)c1C`, for which the inhibition is -5.34% (inactive).
For `CC(C)c1nc(N2CCOCC2)c(C#N)c2c1COC(C)(C)C2` the value was 60.3% (inactive); for `CC1(C)C2CCC1(C)C(OC(=O)c1ccc(O)cc1)C2` (configuration not stated), 77.6% (active); for `O=C1[C@@H]2C(Cc3ccc(O)cc3)NC3(C(=O)Nc4ccc(F)cc43)[C@@H]2C(=O)N1c1ccc(F)cc1` (some centres not stated), 27.9% (inactive).
For `CC(=O)N1N=C(c2ccncc2)OC1(Cc1ccccc1)Cc1ccccc1`, the inhibition was -11.2% (inactive).
Regarding `Cc1ccccc1-c1n[nH]c(=S)n1/N=C/c1ccc(-c2ccccc2Br)o1`, the inhibition is 72.8% (active).
Consider `O=[N+]([O-])c1ccccc1NCc1ccccc1Cl`, for which the inhibition was 34.1% (inactive).
With `O=c1cc(N2CCN(Cc3ccccc3)CC2)c(-c2ccccc2)n[nH]1`, the inhibition was 26.9% (inactive).
Consider `CC(=O)N1CC[n+]2c(-c3ccc([N+](=O)[O-])cc3)csc21`, for which the inhibition is -3.95% (inactive).
`Cc1cc(NCc2cccnc2)no1`: the inhibition is 3.98% (inactive).
Next, `N=c1n(Cc2ccc(Cl)cc2)c2ccccc2n1CC(O)c1ccco1` (configuration not stated): 86.2% (active); `O=S(=O)(Nc1n[nH]c(C(F)(F)F)n1)c1ccccc1`: 11.6% (inactive).
Next, `Cn1ccc(NC(=O)Nc2ccc(Cl)cc2)n1`: -23.2% (inactive).
Next, `Cc1ccc(/C=N/NC(=S)NC2CCCCC2)o1`: 2.92% (inactive); `Cn1c(=O)c2c(nc(SCC(=O)Nc3ccccc3N3CCCCC3)n2C)n(C)c1=O`: 21.7% (inactive); `Cn1nnc(NC(=S)NC(=O)c2ccccc2)n1`: 17.2% (inactive).
For the molecule `COc1ccc(OC)c(NC(=O)N[C@H](Cc2ccccc2)C(=O)NN)c1`, the inhibition was 17.5% (inactive).
Regarding `CC1(C)CC(N2CCN(C(c3ccccc3)c3ccccc3)CC2)=CC(=[N+]2CCCCC2)C1`, the inhibition is 65.3% (inactive).
Take `CC(C)Sc1nnc([C@H](Cc2ccccc2)NC(=O)OC(C)(C)C)o1`: the inhibition is 11.1% (inactive).
Regarding `Cc1nn(Cc2ccccc2)c(C)c1C(=O)NCCN1C(=O)S/C(=C\c2ccc(F)cc2)C1=O`, the inhibition is 56.3% (inactive).
Next, `Cn1nc(C(F)(F)F)c(-c2ccc(F)cc2)c1NC(=O)CSCC(=O)O`: -1.35% (inactive); `O=C1NC(Nc2nc3ccccc3s2)(C(F)(F)F)C(=O)N1C1CCCCC1` (configuration not stated): 78.6% (active).
Consider `O=C(N/N=C/C=C/c1ccccc1)C1CC1(c1ccccc1)c1ccccc1` (configuration not stated), for which the inhibition was 82.4% (active).
Take `CCC(=O)/C=C1\Sc2ccccc2N1CC`: the inhibition was 14.1% (inactive).
For `COC(=O)C1=CN(C)C=C(C(=O)OC)C1c1ccc(Cl)cc1Cl` the value was 78.2% (active); for `CCS(=O)(=O)c1cc([N+](=O)[O-])c(Sc2ccccc2N)s1`, -0.04% (inactive).
For `Cc1cc(C(=O)Nc2c(C)nn(Cc3ccccc3)c2C)on1`, the inhibition was 11.6% (inactive).
For `COc1ccc(NS(=O)(=O)c2ccc(NC(=O)C(C)(C(F)(F)F)C(F)(F)F)cc2)nn1` the value was -4.95% (inactive); for `CC(=O)/C(=N\Nc1ccc(Cl)cc1Cl)Sc1cccc2cccnc12`, 93.6% (active); for `CCN(CC)C(=O)CSC(Nc1cccc(F)c1)=C(C#N)C#N`, -25.7% (inactive).
Turning to `C/C(=N/NC(=O)c1ccc(NC(=O)c2ccc(F)cc2)cc1)c1ccccc1`, the inhibition is 52% (inactive).
For `Cc1cc(NC(=O)CSc2nc3c(cc2C#N)CCCCC3)no1` the value was -14.1% (inactive); for `Fc1ccc(-n2c(Cc3ccccc3)nnc2SCc2nc(-c3ccc(Cl)cc3)no2)cc1`, 82.2% (active).
Turning to `O=C(CN1CCN(C2CCCCC2)CC1)Nc1ccccc1N1CCCCC1`, the inhibition was 59.2% (inactive).
On to `CCc1c(C)nc2c(-c3ccccc3)c(C)nn2c1Nc1ccc(NC(C)=O)cc1`, for which the inhibition is 17.3% (inactive).
In the case of `O=c1c2ccccc2c(-c2ccccc2)nn1-c1ccccn1`, the inhibition was 38.6% (inactive).

The values are drawn from PubChem BioAssay AID2732 (Emory University Molecular Libraries Screening Center, 2010).
